# Measured values taken from PubChem BioAssay (Tox21).
# Several values for one entry are separate records, joined by “and”; a condition that tells them apart may be missing. Identical values can stand only once. A structure can be active in one record and inactive in another. Activity calls are given as the source filed them. Unless noted, calls follow the shape of the dose curve; as a rule, active = well fitted curve in the direction sought with a large enough effect in the repeat runs; inconclusive = weak or mixed curves; inactive = no such curve, though single readings can be large; an effect the other way counts as inactive or inconclusive.
# What was measured:
# [1] = qHTS assay for identifying genotoxic compounds that show differential cytotoxicity against isogenic chicken DT40 cell lines with known DNA damage response pathways - wild type cell line (AID 743012); also: nearly all actives have a fitted effect of over 60% in size; also: potency is read from the fitted curve at half-maximal effect
# Outline: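 Wild type DT40, 300 cells/well, ~0.5 h settle at 37 C/5% CO2; compounds in DMSO added by pintool; 40 h at 37 C/5% CO2; CellTiter-Glo, 30 min RT; luminescence.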
# [2] = qHTS assay for identifying genotoxic compounds that show differential cytotoxicity against isogenic chicken DT40 cell lines with known DNA damage response pathways - Rev3 mutant cell line (AID 743014); also: nearly all actives have a fitted effect of over 55% in size; also: potency is read from the fitted curve at half-maximal effect
# [3] = qHTS assay for identifying genotoxic compounds that show differential cytotoxicity against isogenic chicken DT40 cell lines with known DNA damage response pathways - Rad54/Ku70 mutant cell line (AID 743015); also: nearly all actives have a fitted effect of over 60% in size; also: potency is read from the fitted curve at half-maximal effect
# [4] = qHTS assay to identify small molecule antagonists of the androgen receptor (AR) signaling pathway - cell viability counter screen (AID 743033; also: nearly all actives have a fitted effect of over 45% in size; also: potency is read from the fitted curve at half-maximal effect)
# [5] = biological target: Androgen receptor (Homo sapiens) (UniProt P10275); assay: qHTS assay to identify small molecule antagonists of the androgen receptor (AR) signaling pathway (AID 743035; active = well fitted inhibition curve with a large enough effect in the signal ratio in the repeat runs, not every such curve was filed as active; inconclusive = weak or mixed curves, or effect the other way; inactive = no such curve, though single readings can be large or run the other way; the % refers to the signal ratio; also: potency is read from the fitted curve at half-maximal effect)
# Sequence of Androgen receptor (Homo sapiens) (P10275 whole entry, looked up): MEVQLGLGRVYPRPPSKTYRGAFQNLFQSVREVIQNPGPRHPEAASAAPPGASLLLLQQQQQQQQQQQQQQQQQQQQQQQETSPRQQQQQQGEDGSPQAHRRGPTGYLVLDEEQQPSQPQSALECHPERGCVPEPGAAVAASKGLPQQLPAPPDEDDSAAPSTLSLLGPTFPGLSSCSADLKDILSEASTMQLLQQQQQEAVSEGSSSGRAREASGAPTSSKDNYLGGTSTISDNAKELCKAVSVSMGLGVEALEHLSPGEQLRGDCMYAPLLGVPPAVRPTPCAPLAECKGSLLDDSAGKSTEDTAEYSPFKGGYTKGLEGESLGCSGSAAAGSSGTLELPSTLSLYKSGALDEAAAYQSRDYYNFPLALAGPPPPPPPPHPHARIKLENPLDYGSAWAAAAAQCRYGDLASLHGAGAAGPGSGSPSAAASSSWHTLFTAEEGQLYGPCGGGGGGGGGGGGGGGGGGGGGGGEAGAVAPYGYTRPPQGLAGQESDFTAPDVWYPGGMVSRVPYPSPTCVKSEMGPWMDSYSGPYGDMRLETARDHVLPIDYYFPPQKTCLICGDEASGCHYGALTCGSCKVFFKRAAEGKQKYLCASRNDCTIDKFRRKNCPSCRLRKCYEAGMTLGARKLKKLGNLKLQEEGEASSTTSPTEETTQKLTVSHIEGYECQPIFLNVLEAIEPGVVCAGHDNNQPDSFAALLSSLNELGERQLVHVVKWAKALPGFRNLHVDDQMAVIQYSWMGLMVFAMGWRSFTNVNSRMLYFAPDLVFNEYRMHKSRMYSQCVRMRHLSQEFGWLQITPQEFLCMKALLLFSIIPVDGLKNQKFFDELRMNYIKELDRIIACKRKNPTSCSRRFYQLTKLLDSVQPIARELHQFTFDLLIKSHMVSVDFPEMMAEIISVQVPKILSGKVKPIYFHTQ
# Outline: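 Fluorescence from a beta-lactamase FRET substrate (LiveBLAzer B/G, 2 h, room temperature) measured inhibition of R1881-stimulated signaling in GeneBLAzer AR-UAS-bla HEK293 cells exposed to compound for 16 h at 37C.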
# [6] = biological target: Androgen receptor (Homo sapiens) (UniProt P10275); assay: qHTS assay to identify small molecule agonists of the androgen receptor (AR) signaling pathway (AID 743036; active = well fitted activation curve with a large enough effect in the signal ratio in the repeat runs, with a control signal flat, not every such curve was filed as active; inconclusive = weak or mixed curves, or effect the other way; inactive = no such curve, though single readings can be large or run the other way; the % refers to the signal ratio; also: % is scaled to controls: 0 for no effect and ±100 for the full control effect)
# Outline: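 Reporter line: GeneBLAzer AR-UAS-bla-GripTite (HEK293). Steps: plate cells, 4 h rest, add compounds, 16 h at 37C, add LiveBLAzer B/G substrate, 2 h at RT, read fluorescence.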
# [7] = biological target: Androgen receptor (Homo sapiens) (UniProt P10275); assay: qHTS assay to identify small molecule agonists of the androgen receptor (AR) signaling pathway using the MDA cell line (AID 743040; also: nearly all actives have a fitted effect of over 20% in size; also: potency is read from the fitted curve at half-maximal effect)
# Outline: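 Cells plated, 5 h at 37C/0% CO2; compound or DMSO pinned; 16 h at 37C; ONE-Glo added; luminescence measured after 30 min at room temperature. Reporter line: MDA-kb2 with MMTV-luciferase responsive to AR and GR.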
# [8] = qHTS assay to identify small molecule antagonists of the androgen receptor (AR) signaling pathway using the MDA cell line - cell viability counter screen (AID 743041; also: nearly all actives have a fitted effect of over 45% in size; also: potency is read from the fitted curve at half-maximal effect)
# Outline: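 Cells were plated at 3,000 per well and left 5 h. Compounds in DMSO were then pinned in, followed by R1881. After 16 h at 37C, CellTiter-Fluor fluorescence gave viability.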
# [9] = biological target: Androgen receptor (Homo sapiens) (UniProt P10275); assay: qHTS assay to identify small molecule antagonists of the androgen receptor (AR) signaling pathway using the MDA cell line (AID 743042; also: nearly all actives have a fitted effect of over 55% in size; also: potency is read from the fitted curve at half-maximal effect)
# Outline: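 Antagonist mode: compounds plus R1881 agonist added to MDA-kb2 AR-luc cells, incubated 16 h at 37C. Luciferase reporter luminescence quantified, with multiplexed CellTiter-Fluor readout for cell viability.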
# [10] = qHTS assay to identify small molecule antagonists of the thyroid receptor (TR) signaling pathway - cell viability counter screen (AID 743064); also: potency is read from the fitted curve at half-maximal effect; nearly all actives have a fitted effect of over 50% in size
# Outline: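 Plate GH3.TRE-Luc cells; incubate 4 h at 37 °C; add compound, then T3 to 1 nM final; incubate 23.5 h; add CellTiter-Fluor; incubate 30 min at 37 °C, 5% CO2; read fluorescence.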
# [11] = qHTS assay to identify small molecule antagonists of the thyroid receptor (TR) signaling pathway (AID 743065); also: potency is read from the fitted curve at half-maximal effect; nearly all actives have a fitted effect of over 55% in size
# Outline: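 Antagonism measured as loss of luciferase signal in GH3 cells stably carrying a TRE-luciferase reporter, co-treated with compound and T3 (1 nM final) for 23.5 h at 37 C. Viability was read in the same well by CellTiter-Fluor.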
# [12] = system: thyroid hormone receptor (rat, GH3 cells); assay: qHTS assay to identify small molecule agonists of the thyroid receptor (TR) signaling pathway (AID 743066; calls by dose curve; also: % is scaled to controls: 0 for no effect and ±100 for the full control effect)
# [13] = biological target: Estrogen receptor (Homo sapiens) (UniProt P03372); assay: qHTS assay to identify small molecule antagonists of the estrogen receptor alpha (ER-alpha) signaling pathway (AID 743069; active = well fitted curve in the direction sought with a large enough effect in the signal ratio in the repeat runs, not every such curve was filed as active; inconclusive = weak or mixed curves, or effect the other way; inactive = no such curve, though single readings can be large or run the other way; the % refers to the signal ratio; also: potency is read from the fitted curve at half-maximal effect)
# Sequence of Estrogen receptor (Homo sapiens) (P03372 whole entry, looked up): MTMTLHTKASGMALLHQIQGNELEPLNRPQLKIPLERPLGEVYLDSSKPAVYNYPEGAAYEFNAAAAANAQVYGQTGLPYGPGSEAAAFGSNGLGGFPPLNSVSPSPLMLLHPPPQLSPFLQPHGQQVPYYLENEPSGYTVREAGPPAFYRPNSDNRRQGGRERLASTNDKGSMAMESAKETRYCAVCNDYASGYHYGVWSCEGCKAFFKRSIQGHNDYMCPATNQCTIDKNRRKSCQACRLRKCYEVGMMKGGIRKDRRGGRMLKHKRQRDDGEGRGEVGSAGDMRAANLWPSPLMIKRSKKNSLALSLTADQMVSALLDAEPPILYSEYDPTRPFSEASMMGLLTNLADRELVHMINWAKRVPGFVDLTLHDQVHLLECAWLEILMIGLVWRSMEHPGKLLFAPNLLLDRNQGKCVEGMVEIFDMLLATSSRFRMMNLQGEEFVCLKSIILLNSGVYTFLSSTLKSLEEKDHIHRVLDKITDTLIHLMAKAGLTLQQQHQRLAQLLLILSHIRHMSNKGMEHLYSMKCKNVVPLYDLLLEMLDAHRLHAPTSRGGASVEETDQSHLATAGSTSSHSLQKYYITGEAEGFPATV
# Outline: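 ER-alpha-UAS-bla GripTite HEK293 line; 2% charcoal-stripped FBS overnight; plated, 4 hr 37C/5% CO2; cpd in DMSO + 17beta-estradiol, 18 hr 37C; LiveBLAzer B/G FRET substrate 2 hr RT; fluorescence intensity.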
# [14] = qHTS assay to identify small molecule antagonists of the estrogen receptor alpha (ER-alpha) signaling pathway - cell viability counter screen (AID 743074; calls by dose curve;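 also: HEK293 cells carrying ER-alpha-UAS-bla reporter stimulated with 17beta-estradiol; nearly all actives have a fitted effect of over 45% in size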; also: potency is read from the fitted curve at half-maximal effect)
# [15] = biological target: Estrogen receptor (Homo sapiens) (UniProt P03372); assay: qHTS assay to identify small molecule agonists of the estrogen receptor alpha (ER-alpha) signaling pathway (AID 743075; calls by dose curve;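 also: HEK293 GripTite cells with ER-alpha and UAS-driven beta-lactamase reporter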; also: potency is read from the fitted curve at half-maximal effect; as to activation: % is scaled to controls: 0 for no effect and ±100 for the full control effect); conditions: HEK293 ER-alpha-UAS-bla, beta-lactamase FRET ratio, 18 h; activation: at 70.1 µM (top of the series)
# [16] = biological target: Estrogen receptor (Homo sapiens) (UniProt P03372); assay: qHTS assay to identify small molecule agonists of the estrogen receptor alpha (ER-alpha) signaling pathway using the BG1 cell line (AID 743079); conditions: BG1Luc4E2 cells, ERE-luciferase agonist, 22 h; also: nearly all actives have a fitted effect of over 20% in size; also: potency is read from the fitted curve at half-maximal effect; as to activation: % is scaled to controls: 0 for no effect and ±100 for the full control effect
# [17] = qHTS assay to identify small molecule antagonists of the estrogen receptor alpha (ER-alpha) signaling pathway using the BG1 cell line (AID 743080; calls by dose curve;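 also: BG1 cells stimulated with 17beta-estradiol alongside compound; nearly all actives have a fitted effect of over 25% in size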; also: potency is read from the fitted curve at half-maximal effect)
# Outline: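 Seeding, 24 h rest, compound transfer from DMSO, 17beta-estradiol addition, 21.5 h incubation, CellTiter-Fluor (30 min, 37 C), then ONE-Glo (30 min, room temperature): this sequence was run on BG1-Luc-4E2 reporter cells.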
# [18] = qHTS assay to identify small molecule antagonists of the estrogen receptor alpha (ER-alpha) signaling pathway using the BG1 cell line - cell viability counter screen (AID 743081);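 also: compound given together with 17beta-estradiol as the ER stimulus; nearly all actives have a fitted effect of over 45% in size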; also: potency is read from the fitted curve at half-maximal effect
# [19] = biological target: Aromatase (Homo sapiens) (UniProt P11511); assay: qHTS assay to identify aromatase inhibitors (AID 743083); also: nearly all actives have a fitted effect of over 55% in size; also: potency is read from the fitted curve at half-maximal effect
# Sequence of Aromatase (Homo sapiens) (P11511 whole entry, looked up): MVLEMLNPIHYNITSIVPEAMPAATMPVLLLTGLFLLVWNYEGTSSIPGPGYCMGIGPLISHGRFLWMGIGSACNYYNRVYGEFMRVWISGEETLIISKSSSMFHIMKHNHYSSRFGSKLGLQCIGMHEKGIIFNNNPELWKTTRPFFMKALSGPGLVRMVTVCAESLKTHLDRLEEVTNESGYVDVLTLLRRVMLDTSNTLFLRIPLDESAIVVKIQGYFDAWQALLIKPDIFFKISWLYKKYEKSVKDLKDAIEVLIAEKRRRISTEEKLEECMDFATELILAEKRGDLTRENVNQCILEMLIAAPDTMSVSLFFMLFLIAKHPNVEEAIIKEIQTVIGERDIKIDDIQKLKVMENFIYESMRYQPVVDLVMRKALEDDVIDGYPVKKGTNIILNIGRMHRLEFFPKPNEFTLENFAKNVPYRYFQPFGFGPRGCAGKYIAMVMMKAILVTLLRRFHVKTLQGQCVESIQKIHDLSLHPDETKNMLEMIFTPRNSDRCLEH
smiles,measurement,setting,value
CC[C@H](c1ccc(O)cc1)[C@@H](CC)c1ccc(O)cc1,Potency,[1],12.2 µM (active)
same,Potency,[2],10.1 µM (active) and 13.7 µM (active)
same,Potency,[3],19.3 µM (active)
same,Potency,[4],inactive
same,Potency,[5],8.11 µM (active) and 21.9 µM (active)
same,Potency,[6],inactive
same,Potency,[7],inactive
same,Potency,[8],inactive
same,Potency,[9],inactive and 54.5 µM (active)
same,Potency,[10],30.6 µM (active)
same,Potency,[11],19.3 µM (active)
same,Potency,[12],inactive
same,Potency,[13],inactive
same,Potency,[14],inactive
same,Potency,[15],0.0002 µM [inconclusive] (active)
same,activation,[15],38.2% [inconclusive] (active)
same,activation,[16]; at 32.5 µM (top of the series),58.6% (active)
same,activation,[16]; at 70.3 µM (top of the series),-55.2% (active)
same,Potency,[17],68.6 µM (active)
same,Potency,[18],inactive
same,Potency,[19],inactive and 27.3 µM (active)
Nc1ccc2c3c(cccc13)-c1ccccc1-2,Potency,[1],61.8 µM (active)
same,Potency,[2],27.6 µM (active)
same,Potency,[3],55 µM (active)
same,Potency,[4],inactive
same,Potency,[7],inactive
same,Potency,[9],inactive
same,Potency,[11],43.7 µM (active)
same,Potency,[12],inactive
same,Potency,[16],8.72 µM (active)
CC(C)(C)c1ccc(C(=O)CCCN2CCC(OC(c3ccccc3)c3ccccc3)CC2)cc1,Potency,[1],4.22 µM (active)
same,Potency,[2],5.31 µM (active)
same,Potency,[3],5.96 µM (active)
same,Potency,[4],inactive
same,Potency,[8],inactive
same,Potency,[10],11.9 µM (active)
same,Potency,[11],13.3 µM (active)
same,Potency,[14],23.9 µM (active)
same,Potency,[19],inactive
CSc1ccc2c(c1)C(N1CCN(C)CC1)Cc1ccccc1S2 (configuration not stated),Potency,[1],5.96 µM (active)
same,Potency,[2],6.68 µM (active)
same,Potency,[3],9.44 µM (active)
same,Potency,[8],inactive
same,Potency,[10],7.5 µM (active)
same,Potency,[11],8.41 µM (active)
same,Potency,[15],inactive
same,activation,[16]; at 70.3 µM (top of the series),-16.2% (inactive)
same,Potency,[17],inactive
same,Potency,[18],inactive
COc1ccc(-c2ccc3cc(C(=O)O)ccc3c2)cc1C12CC3CC(CC(C3)C1)C2,Potency,[1],inactive
same,Potency,[2],inactive
same,Potency,[3],inactive
same,Potency,[4],inactive
same,Potency,[8],inactive
same,Potency,[10],1.68 µM (active)
same,Potency,[11],1.33 µM (active)
same,Potency,[12],inactive
same,Potency,[13],7.56 µM [inconclusive] (active)
same,Potency,[14],inactive
same,Potency,[15],inactive
same,activation,[16]; at 70.3 µM (top of the series),-4.61% (inactive)
same,Potency,[17],0.376 µM (active)
same,Potency,[18],inactive
CCOC(=O)c1nc(C(Cl)(Cl)Cl)n(-c2ccc(Cl)cc2Cl)n1,Potency,[1],48.6 µM (active)
same,Potency,[2],34.4 µM (active)
same,Potency,[3],30.6 µM (active)
same,Potency,[4],49 µM (active)
same,Potency,[7],inactive
same,Potency,[8],inactive
same,Potency,[9],68.6 µM (active)
same,Potency,[11],68.6 µM (active)
same,Potency,[14],inactive
same,Potency,[15],inactive
same,Potency,[17],inactive
same,Potency,[19],61.1 µM (active)
CCCCCCCCCOC(=O)c1ccc(O)cc1,Potency,[2],19.1 µM (active)
same,Potency,[3],19.1 µM (active)
same,Potency,[5],24.2 µM (active)
same,Potency,[7],inactive
same,Potency,[12],inactive
same,Potency,[18],inactive
same,Potency,[19],30.2 µM (active)
Oc1ccc(N=Nc2ccccc2)cc1,Potency,[2],61.9 µM (active)
same,Potency,[7],inactive
same,Potency,[9],inactive
same,Potency,[10],49.2 µM (active)
same,Potency,[11],61.9 µM (active)
same,Potency,[12],inactive
same,Potency,[13],39.4 µM [inconclusive] (active)
same,Potency,[15],49.6 µM [inconclusive] (active)
same,Potency,[16],6.19 µM (active)
same,Potency,[19],inactive
CSc1ccc(/C=C2/C(C)=C(CC(=O)O)c3cc(F)ccc32)cc1,Potency,[1],inactive
same,Potency,[2],inactive
same,Potency,[3],inactive
same,Potency,[5],inactive
same,Potency,[7],inactive
same,Potency,[8],inactive
same,Potency,[9],inactive
same,Potency,[12],inactive
same,Potency,[15],inactive
same,activation,[16]; at 70.3 µM (top of the series),-0.897% (inactive)
same,Potency,[17],inactive
same,Potency,[18],inactive
same,Potency,[19],inactive
Oc1cccc(-c2c3nc(c(-c4cccc(O)c4)c4ccc([nH]4)c(-c4cccc(O)c4)c4nc(c(-c5cccc(O)c5)c5ccc2[nH]5)CC4)C=C3)c1,Potency,[2],29.8 µM (active)
same,Potency,[3],26.6 µM (active)
same,Potency,[4],inactive and 23.9 µM (active)
same,Potency,[7],inactive
same,Potency,[8],23.7 µM (active)
same,Potency,[9],inactive
same,Potency,[10],11.9 µM (active) and 10.6 µM (active)
same,Potency,[11],8.41 µM (active) and 7.5 µM (active)
same,Potency,[15],inactive
same,Potency,[17],inactive
same,Potency,[18],9.44 µM (active) and 11.9 µM (active)
same,Potency,[19],inactive and 26.6 µM (active)
CCCC(=O)OC[C@@H](OC(=O)CCC)[C@@H](OC(=O)CCC)[C@H](Cn1c2nc(=O)[nH]c(=O)c-2nc2cc(C)c(C)cc21)OC(=O)CCC,Potency,[1],11.9 µM (active)
same,Potency,[2],13.3 µM (active)
same,Potency,[3],10.6 µM (active)
same,Potency,[4],inactive
same,Potency,[5],inactive
same,Potency,[7],5.31 µM (active)
same,Potency,[9],23.7 µM (active)
same,Potency,[11],21.1 µM (active)
same,Potency,[12],inactive
same,Potency,[14],inactive
same,Potency,[15],inactive
same,Potency,[17],29.8 µM (active)
same,Potency,[19],inactive
c1cc(C(c2ccc(OCC3CO3)cc2)c2ccc(OCC3CO3)cc2)ccc1OCC1CO1 (configuration not stated),Potency,[1],24.3 µM (active)
same,Potency,[2],0.969 µM (active)
same,Potency,[3],13.7 µM (active)
same,Potency,[7],inactive
same,Potency,[8],inactive
same,Potency,[10],17.2 µM (active)
same,Potency,[11],12.2 µM (active)
same,Potency,[14],inactive
same,Potency,[15],inactive
same,Potency,[17],inactive
same,Potency,[18],inactive
same,Potency,[19],68.6 µM (active)
